Experimental data taken from ChEMBL document CHEMBL3988442, “University of Dundee, Small-Polar-MMV Screening Library” (2021).

What was measured:
[1] = target: T1, Aspartate--tRNA(Asp/Asn) ligase (Mycobacterium tuberculosis (strain ATCC 25618 / H37Rv)) (UniProt P9WFW3); assay: Assay for Asp RNA synthetase-1 from Mycobacterium tuberculosis; assay type: functional; set-up: scale not given: direction of the effect not stated beside the values; conditions: 30 µM; note: in the data most compounds retested in dose-response had high values
T1 sequence (whole entry): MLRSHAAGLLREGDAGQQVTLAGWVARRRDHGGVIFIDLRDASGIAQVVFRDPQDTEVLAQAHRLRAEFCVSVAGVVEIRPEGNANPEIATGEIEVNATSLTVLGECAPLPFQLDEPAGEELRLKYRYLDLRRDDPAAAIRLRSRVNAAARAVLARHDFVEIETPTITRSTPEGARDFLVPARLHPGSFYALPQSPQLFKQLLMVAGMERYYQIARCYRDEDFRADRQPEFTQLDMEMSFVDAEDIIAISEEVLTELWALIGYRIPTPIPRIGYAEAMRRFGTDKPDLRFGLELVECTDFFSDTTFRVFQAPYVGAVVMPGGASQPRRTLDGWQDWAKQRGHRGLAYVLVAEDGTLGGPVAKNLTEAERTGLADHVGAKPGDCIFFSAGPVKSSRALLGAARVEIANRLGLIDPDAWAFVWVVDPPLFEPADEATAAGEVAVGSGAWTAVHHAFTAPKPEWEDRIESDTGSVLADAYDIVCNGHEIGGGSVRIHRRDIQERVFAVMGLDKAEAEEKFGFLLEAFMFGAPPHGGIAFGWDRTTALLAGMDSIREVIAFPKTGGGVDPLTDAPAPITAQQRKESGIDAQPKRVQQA

[2] = target: Shiga toxin 2 (Escherichia coli O157:H7) (UniProt P09385+P09386); assay: E. coli 0.157:H7 Shiga Toxin SOP - stx2 screening assay; assay type: functional; set-up: scale not given: direction of the effect not stated beside the values; conditions: 30 µM

COc1cc(CNC(=O)CNc2cc(Cl)ccc2OC)ccn1
Percent Effect [1]: 3.88% | Percent Effect [2]: 20.6%

CCOC(=O)CN1CCC2(CC1)CC(=O)c1ccc(OC)cc1O2
Percent Effect [1]: -2.78% | Percent Effect [2]: 10.6%

c1ccc(NCc2cn3c(n2)CN(Cc2cccnc2)CC3)nc1
Percent Effect [1]: -1.64% | Percent Effect [2]: -39.5%

Cc1cc(C(=O)NCc2ccccn2)no1
Percent Effect [1]: -4.62% | Percent Effect [2]: -0.424%

CCN(C)c1ncnc2c1CCN(Cc1ccoc1)CC2
Percent Effect [1]: 5.11% | Percent Effect [2]: -28.5%

Clc1cc(CN2CCCC2Cn2cncn2)c2ncccc2c1 (stereo not given)
Percent Effect [1]: -0.0583% | Percent Effect [2]: 6.1%

COCCC(=O)N1CCC2(CC1)CC(c1ccccc1)CN(C)C2 (stereo not given)
Percent Effect [1]: -3.3% | Percent Effect [2]: 17.5%

CNc1cncc(C2CCCN(S(C)(=O)=O)C2)n1 (stereo not given)
Percent Effect [1]: 5.76% | Percent Effect [2]: 2.62%

CCCN1CCCn2nc(CNS(=O)(=O)c3cccc(C#N)c3)cc2C1
Percent Effect [1]: -1.36% | Percent Effect [2]: 28.5%

CCCc1nc(CN2CCN(Cc3noc(CCC)n3)CC2)no1
Percent Effect [1]: -5.2% | Percent Effect [2]: -39.2%

Cc1cnn(CC(C)NCc2nc(-c3ccco3)no2)c1 (stereo not given)
Percent Effect [1]: -4.9% | Percent Effect [2]: 2.91%

COc1cccc(OCC2CCCN(C(=O)c3cnc(C)nc3O)C2)c1 (stereo not given)
Percent Effect [1]: -0.346% | Percent Effect [2]: 2.77%

CC(C)c1nccn1C1CCCN(C(=O)c2ccnc(N(C)C)c2)C1 (stereo not given)
Percent Effect [1]: 2.16% | Percent Effect [2]: -29.7%

CC(OCC1CC1)C(=O)N1CCCN(Cc2cnn(C)c2)CC1 (stereo not given)
Percent Effect [1]: 1.41% | Percent Effect [2]: -83.1%

Cn1ccc2ccc(C(=O)N3CCN(C(=O)N4CCOCC4)CC3)cc21
Percent Effect [1]: -0.0331% | Percent Effect [2]: 7.14%

CC(=O)N1CCN(C(=O)C(C)n2cncn2)CC1 (stereo not given)
Percent Effect [1]: -4.44% | Percent Effect [2]: 1.67%

CNC(=O)c1cc2c(nc1NC(C)C)CCN(C(=O)NC(C)C)CC2
Percent Effect [1]: -2.07% | Percent Effect [2]: 0.412%

CC1c2ncc(CN3CCN(C)CC3)n2CCN1CC1CC1 (stereo not given)
Percent Effect [1]: 0.815% | Percent Effect [2]: -23.1%

O=c1c2ccccc2nc2n1C(CSc1ccc(Cl)cc1Cl)CN2 (stereo not given)
Percent Effect [1]: 4.53% | Percent Effect [2]: 9.69%

COCc1cccc(NS(=O)(=O)c2cc(C(=O)O)cs2)c1
Percent Effect [1]: 0.144% | Percent Effect [2]: -27.7%

CC(C)c1nn(C)c(Cl)c1CNCC(O)c1cccc(F)c1 (stereo not given)
Percent Effect [1]: -0.173% | Percent Effect [2]: 10.3%

c1cnn(CC2CN(CCc3ccncc3)CCO2)c1 (stereo not given)
Percent Effect [1]: 2.1% | Percent Effect [2]: 17.1%

CC(=O)N(C)c1nc(CN2CCCCC2Cn2cncn2)cs1 (stereo not given)
Percent Effect [1]: -3.1% | Percent Effect [2]: 9.21%

Cc1ccc(C(C)NC(=O)Nc2ccccc2CN2CCOCC2)o1 (stereo not given)
Percent Effect [1]: -6.02% | Percent Effect [2]: 17.3%

CN(C)[C@@H]1CCN(c2ncccn2)[C@H]1Cc1ccncc1
Percent Effect [1]: 0.268% | Percent Effect [2]: -22.4%

Cc1cc(C)n(CCC(=O)N2CCCC(n3cncn3)C2)n1 (stereo not given)
Percent Effect [1]: -6.22% | Percent Effect [2]: 0.596%

CC(=O)N1CCN(c2ccc3ccc(C(=O)NC4CCCC4)cn23)CC1
Percent Effect [1]: -0.91% | Percent Effect [2]: -45%

Cc1nn(C)c(C)c1C1CCCN1Cc1nc(C)c2ccccc2n1 (stereo not given)
Percent Effect [1]: 0.742% | Percent Effect [2]: 10.8%

COc1ncccc1NC(=O)c1cccc(C)n1
Percent Effect [1]: 1.43% | Percent Effect [2]: -22.7%

Cc1ccc(F)cc1NC(=O)NCC(C)N1CCOCC1 (stereo not given)
Percent Effect [1]: -1.14% | Percent Effect [2]: -35%

O=C(Nc1ccccc1)N1CCn2nnc(COc3cccnc3)c2C1
Percent Effect [1]: 9.35% | Percent Effect [2]: -2.97%

Cc1ccc(=O)n(CC2(O)CCN(Cc3cnc(C)nc3)CC2)n1
Percent Effect [1]: 1.71% | Percent Effect [2]: 5.87%

CCC1=N[C@@]2(CC[C@@H]3CN(Cc4ccc(Cl)cc4)C[C@@H]32)C(=O)N1C
Percent Effect [1]: 3.65% | Percent Effect [2]: 3.45%

Cc1noc(C)c1CNCC1CCN(CC(O)c2ccccc2)CC1 (stereo not given)
Percent Effect [1]: -1.06% | Percent Effect [2]: -21.8%

O=C(C1CCS(=O)(=O)C1)N1CCN(c2cnccn2)CC1 (stereo not given)
Percent Effect [1]: 0.204% | Percent Effect [2]: 25.5%

COc1ccc(CNCC(C)Oc2ccccn2)cc1Br (stereo not given)
Percent Effect [1]: -3.54% | Percent Effect [2]: -30.6%

COc1cccc(C2CCCN2C(=O)c2cc3c([nH]c2=O)CCC3)c1 (stereo not given)
Percent Effect [1]: 1.28% | Percent Effect [2]: -5.59%

O=C(c1cc(F)ccc1F)C1CCN(C(=O)c2ccc(=O)[nH]n2)CC1
Percent Effect [1]: 0.519% | Percent Effect [2]: 28.6%

Cc1cc(Nc2nc(C)cs2)nc(C2CCCCN2CCO)n1 (stereo not given)
Percent Effect [1]: 0.7% | Percent Effect [2]: -34.2%

Cc1occc1C(=O)N1CCC2(CC1)CC(c1cccnc1)C(=O)N2C (stereo not given)
Percent Effect [1]: -1.22% | Percent Effect [2]: -20.1%

Cc1nn(C)c2c(N3CCN(C(=O)c4ccccc4)CC3)ncnc12
Percent Effect [1]: 0.348% | Percent Effect [2]: -28.7%

O=C1NCCN1C1CCN(CCc2cccs2)CC1
Percent Effect [1]: -0.519% | Percent Effect [2]: 4.4%

CN(CCCc1ccccc1)Cc1nc2c(cnn2C)c(=O)[nH]1
Percent Effect [1]: 1.38% | Percent Effect [2]: 28.4%

CC(C)c1nn(C)c(N(C)C)c1CNCc1cccc(CN(C)C)c1
Percent Effect [1]: 2.36% | Percent Effect [2]: 31.8%

CC(C)c1nnc2n1CCN(C(=O)c1ccc(OCC(N)=O)cc1)C2
Percent Effect [1]: -5.82% | Percent Effect [2]: -6.36%

O=C(NCCNc1ccc(C(F)(F)F)cn1)c1cncc(Br)c1
Percent Effect [1]: 3.26% | Percent Effect [2]: 28.2%

COc1ccnc(N2CCN(C(=O)CCc3nccs3)CC2)n1
Percent Effect [1]: -1.19% | Percent Effect [2]: -2.92%

CCc1nc(C)c(C(=O)NCCN2CCC(C)CC2)s1
Percent Effect [1]: -0.879% | Percent Effect [2]: -68.3%

CCn1nc(C)c2nc(C(C)C)nc(NCCOC)c21
Percent Effect [1]: -2.09% | Percent Effect [2]: -4.71%

O=C(CCc1cc(O)no1)N1CCCC(COc2ccc(F)cc2)C1 (stereo not given)
Percent Effect [1]: -2.45% | Percent Effect [2]: -19.8%
